Drawing on PubChem BioAssay AID463213 (Sanford-Burnham Center for Chemical Genomics, 2010), this text covers inhibition for 39 compounds.

For orientation: inhibition means the change of the read-out against control, counted positive when it falls.

Among all 7,400 compounds or so, about 4,100 (55%) were called active.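 Rule for the calls: active = inhibition of yeast growth at or above a set limit in either of two repeat tests at 20 µM; inactive = the rest.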 The set was probably picked from earlier hits. These entries were drawn from the full list.

This assay is described as follows: tim10-1 ts yeast growth inhibition, retested – single concentration, luminescence, S. cerevisiae, confirmation (AID 463213).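 Note: tim10-1 mutant grown at permissive 25 °C to find synthetic lethal compounds; 0% = DMSO yeast wells and 100% = medium wells without yeast.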 The following applies: S. cerevisiae tim10-1 ts strain growth, BacTiter-Glo, 24 h; at 20 µM; active compounds read high.
Regarding `COc1ccc(/C=N/Nc2ncnc3sc4c(c23)CCCC4)cc1O`, the inhibition is 17.2% (inactive). Turning to `COc1ccc2c(c1)c(C(=O)N/N=C/c1cccs1)c(C)n2C`, the inhibition was 28.8% (inactive). With `O=C(c1ccc(CSc2ccccc2)cc1)N1CCCCCC1`, the inhibition is 26.4% (inactive). Then `COc1ccc2nc(/N=C(\N)NC(=O)Nc3ccccc3)nc(C)c2c1`, with 51% (active). With `CCOC(=O)c1c(CN2CCOCC2)n(-c2ccccc2)c2ccc(O)cc12`, the inhibition is 22.6% (inactive). In the case of `Cc1cc(C)nc(S/C=C/C(=O)c2ccccc2)n1`, the inhibition was 71% (active). In the case of `O=C(c1ccccc1)N1CCC(CC2CC(c3ccc(Cl)cc3)=NO2)(C(=O)NCC2CCCCC2)CC1` (centres undefined) it was 34% (active); in that of `O=c1nc2s/c(=C\c3ccco3)c(=O)n2nc1Cc1ccccc1`, 66.9% (active).

As to `Cc1ccccc1NCC(=O)N/N=C\c1ccc([N+](=O)[O-])s1`, the inhibition was 44.2% (active). With `COc1ccc(-n2cc(-c3ccccc3)c3c(=S)nc[nH]c32)cc1`, the inhibition was 34.4% (active).

On to `CCc1nc(C)cn1S(=O)(=O)c1cc([N+](=O)[O-])ccc1Cl`, for which the inhibition is 47.8% (active). `O=[N+]([O-])c1ccc2oc(-c3cccc(O)c3)nc2c1`: the inhibition is 49.8% (active).

Consider `COc1ccc(CNC(=O)/C(C#N)=C/c2cccc(OC)c2OC)cc1`, for which the inhibition was 78.2% (active). Regarding `CCOC(=O)N1CCC(N2Cc3cccc(C(=O)Nc4c(C)cccc4CC)c3C2=O)CC1`, the inhibition was 16.6% (inactive). Consider `COc1ccc(OC)c(-c2c(=O)n(OCc3ccccc3Br)c3ccccc3[n+]2[O-])c1`, for which the inhibition was 24.3% (inactive). For the compound `Cc1[nH]c(=O)c(C(=O)/C=C/c2ccccc2)c2c1CCCC2`, the inhibition is 50.3% (active). Regarding `CC1CCc2c(sc3nc4n(c(=O)c23)CCS4)C1` (centres undefined), the inhibition is 37.5% (active). As for `N/C(Cc1ccc([N+](=O)[O-])cc1)=N\OC(=O)C1CCCCC1`, the inhibition was 79.8% (active).

Turning to `CC(=O)Oc1ccc2c(c1)C(=O)c1ccccc1C2=O`, the inhibition is 31.1% (active).

As for `Brc1ccc(C2=CC(c3ccco3)n3ncnc3N2)cc1` (centres undefined), the inhibition was 18.9% (inactive). With `CCOc1ccccc1/C=c1\sc2nc(-c3ccco3)nn2c1=O`, the inhibition is 49.4% (active). Consider `O=C(/C=C/c1ccc(Cl)cc1Cl)NCc1ccco1`, for which the inhibition is 34.4% (active).

Turning to `COc1ccccc1CNC(=O)c1ccc(SC)cc1OC`, the inhibition is 20.9% (inactive). In the case of `O=[N+]([O-])c1ccc(N2CCN(c3ccc(O)cc3)CC2)c(Cl)c1`, the inhibition was 30.2% (inactive). Consider `CS(=O)(=O)c1sc2nc(-c3ccccc3)cc(-c3ccccc3)c2c1N`, for which the inhibition is 33.8% (active). `C/C(=N\NC(=S)NCc1ccccc1)C1CCCCC1`: the inhibition is 26.9% (inactive). With `S=c1[nH]c2ccccc2c2ccccc12`, the inhibition is 7.95% (inactive). In the case of `CSc1ccc(S(=O)(=O)NCc2ccc(Cl)cc2)cc1`, the inhibition was 30.4% (active).

For `CNC(C)C#Cc1ccc2sc3cc(OC)c(OC)cc3c(=O)c2c1` (centres undefined), the inhibition is 31.8% (active). Consider `O=[N+]([O-])c1ccc(N/N=C2/CCCCC2c2ccccn2)c([N+](=O)[O-])c1` (centres undefined), for which the inhibition is 38.6% (active).

`O=C(CC(O)(C(F)(F)F)C(F)(F)F)Nc1ccc(Cl)c(Cl)c1`: the inhibition is 88.2% (active). In the case of `Cc1nc(-c2ccccc2)cn2c1nc1ccccc12` it was 36% (active); in that of `Cc1ccc(OS(=O)Nc2cccc3nccnc23)cc1` (centres undefined), 25.4% (inactive); in that of `O=C(COc1ccccc1Cl)N1N=C(c2cccs2)CC1c1ccco1` (centres undefined), 27.8% (inactive). Regarding `CC(=NCc1ccc2c(c1)OCO2)C1=C(O)c2ccccc2C1=O`, the inhibition was 40.3% (active). Take `O=C1CC(c2ccccc2)=NN1c1ccc([N+](=O)[O-])cc1`: the inhibition is 23.8% (inactive). On to `Cc1sc2ncnc(SCC(=O)Nc3ccc(CN4CCCC4)cc3)c2c1C`, for which the inhibition is 23.3% (inactive). `Cc1ccc(C(=O)COc2cccc(NC(=O)c3ccco3)c2)cc1`: the inhibition was 5.8% (inactive). Then `N/C(=N\OC(=O)Nc1ccc(Cl)c(Cl)c1)c1ncc(C(F)(F)F)cc1Cl`, with 67.4% (active).
